From PubChem BioAssay (NCI)
“And” between values parts separate entries of the source, which are not always exact repeats. Equal entries are not always repeated. This is part of a sample that, as a whole, favours compounds with a hit. Of some 83,000 tested, about 20% had one in any assay.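 Step 1: grow cells in 96-well plates. Step 2: add test compound at a single concentration. Step 3: incubate 48 h. Step 4: record percent growth.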 The source made the active and inactive calls. The calls were made as follows: active = growth percent below 10; inactive = the rest.

Legend:
Assay in all cases: NCI-60 one-dose screen, 48 h (100 = growth as untreated, 0 = no growth, -100 = all killed)
MOLT-4 leukemia = conditions: 10 µM
SR leukemia = conditions: 10 µM
RPMI-8226 leukemia = conditions: 10 µM
OVCAR-5 ovarian = conditions: 10 µM
OVCAR-4 ovarian = conditions: 10 µM
SK-OV-3 ovarian = conditions: 10 µM
OVCAR-3 ovarian = conditions: 10 µM
NCI/ADR-RES ovarian = conditions: 10 µM
T-47D breast = conditions: 10 µM
BT-549 breast = conditions: 10 µM
MDA-MB-435 melanoma = conditions: 10 µM
SW-620 colon = conditions: 10 µM
MCF7 breast = test system: MCF7 breast
HCT-116 colon = conditions: 10 µM
KM12 colon = conditions: 10 µM
OVCAR-8 ovarian = conditions: 10 µM
IGROV1 ovarian = conditions: 10 µM
HS 578T breast = conditions: 10 µM
HCC-2998 colon = conditions: 10 µM

CC[C@@]1(O)C[C@H](OC2CC(N(C)C)C(O)C(C)O2)c2c(cc3c(c2O)C(=O)c2c(O)ccc(O)c2C3=O)[C@H]1C(=O)OC (some centres undefined)
growth (MOLT-4 leukemia): -19.5% (active)
growth (SR leukemia): -18.2% (active)
growth (RPMI-8226 leukemia): -32.6% (active)
growth (OVCAR-5 ovarian): -87% (active)
growth (OVCAR-4 ovarian): -44.2% (active)
growth (SK-OV-3 ovarian): -68.9% (active)
growth (OVCAR-3 ovarian): -41.6% (active)
growth (NCI/ADR-RES ovarian): -64.1% (active)
growth (T-47D breast): -42% (active)
growth (BT-549 breast): -80.2% (active)
growth (MDA-MB-435 melanoma): -95.7% (active)
growth (SW-620 colon): -90.5% (active)
growth (MCF7 breast; 10 µM unless noted): -39.6% (active)
growth (HCT-116 colon): -70.5% (active)
growth (KM12 colon): -58.1% (active)

C[C@]12CC[C@H]3[C@@H](CCC4=CC(=O)CC[C@@H]43)[C@@H]1CC[C@@H]2OC(=O)N(CCCl)N=O
growth (MOLT-4 leukemia): 12.8% (inactive)
growth (RPMI-8226 leukemia): 5.42% (active)
growth (OVCAR-8 ovarian): 54.3% (inactive)
growth (OVCAR-5 ovarian): 108% (inactive)
growth (SK-OV-3 ovarian): 46.7% (inactive)
growth (IGROV1 ovarian): -2.36% (active)
growth (OVCAR-3 ovarian): 89.9% (inactive)
growth (HS 578T breast): 69.7% (inactive)
growth (NCI/ADR-RES ovarian): 49% (inactive)
growth (T-47D breast): 54.2% (inactive)
growth (BT-549 breast): 66.6% (inactive)
growth (MDA-MB-435 melanoma): 68.5% (inactive)
growth (SW-620 colon): 52.5% (inactive)
growth (MCF7 breast; 10 µM unless noted): 58.4% (inactive)
growth (HCT-116 colon): 51.7% (inactive)
growth (HCC-2998 colon): 58.1% (inactive)
growth (KM12 colon): 28.2% (inactive)

CCOC(=O)c1[nH]cnc1/N=N/N(C)N
growth (MCF7 breast; 10 µM unless noted): 69.3% [100 µM] (inactive) and -85.5% [100 µM] (active)

Oc1c(Cl)cc(Cl)c2ccccc12.[Cu+2]
growth (MOLT-4 leukemia): 70.7% (inactive)
growth (SR leukemia): 31.4% (inactive)
growth (OVCAR-8 ovarian): 83% (inactive)
growth (OVCAR-5 ovarian): 127% (inactive)
growth (OVCAR-4 ovarian): 55.8% (inactive)
growth (SK-OV-3 ovarian): 87.2% (inactive)
growth (IGROV1 ovarian): 74.8% (inactive)
growth (OVCAR-3 ovarian): 79.7% (inactive)
growth (HS 578T breast): 88.9% (inactive)
growth (NCI/ADR-RES ovarian): 91.9% (inactive)
growth (T-47D breast): 82.9% (inactive)
growth (BT-549 breast): 106% (inactive)
growth (MDA-MB-435 melanoma): -83.4% (active)
growth (SW-620 colon): 88.3% (inactive)
growth (MCF7 breast; 10 µM unless noted): 74.3% (inactive)
growth (HCT-116 colon): 71.8% (inactive)
growth (HCC-2998 colon): 86% (inactive)
growth (KM12 colon): 98.9% (inactive)

COC(C(=O)C(O)C(C)O)C1Cc2cc3cc(OC4CC(OC(C)=O)C(OC5CC(O)C(OC)C(C)O5)C(C)O4)cc(O)c3c(O)c2C(=O)C1OC1CC(OC2CC(OC3CC(C)(O)C(OC(=O)C(C)C)C(C)O3)C(O)C(C)O2)C(O)C(C)O1 (centres undefined)
growth (MOLT-4 leukemia): -25.4% (active)
growth (SR leukemia): -23.4% (active)
growth (RPMI-8226 leukemia): -32.4% (active)
growth (OVCAR-4 ovarian): -0.721% (active)
growth (SK-OV-3 ovarian): 9.37% (active)
growth (IGROV1 ovarian): -39.4% (active)
growth (OVCAR-3 ovarian): -4.25% (active)
growth (NCI/ADR-RES ovarian): 47.4% (inactive)
growth (T-47D breast): -24.1% (active)
growth (BT-549 breast): -74.8% (active)
growth (MDA-MB-435 melanoma): -89.4% (active)
growth (SW-620 colon): -12% (active)
growth (MCF7 breast; 10 µM unless noted): 1.47% (active)
growth (HCT-116 colon): -40.2% (active)
growth (HCC-2998 colon): -94.4% (active)
growth (KM12 colon): -10.4% (active)

O=[N+]([O-])c1ccc(N2CCOCC2)c2c1no[n+]2[O-]
growth (MOLT-4 leukemia): 3.12% (active)
growth (RPMI-8226 leukemia): -7.12% (active)
growth (OVCAR-8 ovarian): 28.1% (inactive)
growth (OVCAR-5 ovarian): 43.8% (inactive)
growth (OVCAR-4 ovarian): -6.35% (active)
growth (SK-OV-3 ovarian): 7.59% (active)
growth (OVCAR-3 ovarian): -34.3% (active)
growth (HS 578T breast): 1.69% (active)
growth (NCI/ADR-RES ovarian): 16.3% (inactive)
growth (T-47D breast): 2.59% (active)
growth (BT-549 breast): -41.5% (active)
growth (MDA-MB-435 melanoma): 29.2% (inactive)
growth (SW-620 colon): 3.22% (active)
growth (MCF7 breast; 10 µM unless noted): 13.7% (inactive)
growth (HCT-116 colon): -25.9% (active)
growth (HCC-2998 colon): -49.1% (active)
growth (KM12 colon): -73.5% (active)

O=[N+]([O-])c1ccc(N(CCO)CCO)c2c1no[n+]2[O-]
growth (MOLT-4 leukemia): -24.4% (active)
growth (RPMI-8226 leukemia): -53.7% (active)
growth (OVCAR-8 ovarian): 2.5% (active)
growth (SK-OV-3 ovarian): -35.8% (active)
growth (OVCAR-3 ovarian): -65.9% (active)
growth (HS 578T breast): -30.8% (active)
growth (NCI/ADR-RES ovarian): 18.3% (inactive)
growth (T-47D breast): -14.9% (active)
growth (BT-549 breast): -61.3% (active)
growth (MDA-MB-435 melanoma): 2.88% (active)
growth (SW-620 colon): 0.768% (active)
growth (MCF7 breast; 10 µM unless noted): 6.05% (active)
growth (HCT-116 colon): -68.3% (active)
growth (HCC-2998 colon): -46.9% (active)
growth (KM12 colon): -40.1% (active)

CC1CCC2(OC1)OC1C(O)C3C4CCC5CC(OC6OC(CO)C(OC7OC(CO)C(O)C(OC8OCC(O)C(O)C8O)C7OC7OC(CO)C(O)C(OC8OC(CO)C(O)C(O)C8O)C7O)C(O)C6O)C(O)CC5(C)C4CCC3(C)C1C2C (centres undefined)
growth (MOLT-4 leukemia): 28.8% (inactive)
growth (SR leukemia): 9.36% (active)
growth (RPMI-8226 leukemia): -47.1% (active)
growth (OVCAR-5 ovarian): -62.6% (active)
growth (SK-OV-3 ovarian): -35.8% (active)
growth (OVCAR-3 ovarian): -83.1% (active)
growth (NCI/ADR-RES ovarian): -59.4% (active)
growth (T-47D breast): 50.1% (inactive)
growth (BT-549 breast): -74.8% (active)
growth (MDA-MB-435 melanoma): 47.5% (inactive)
growth (SW-620 colon): 51.2% (inactive)
growth (MCF7 breast; 10 µM): -34% (active)
growth (MCF7 breast; 100 µM): -84.7% (active) and -85.4% (active)
growth (HCT-116 colon): -72% (active)
growth (KM12 colon): 34.2% (inactive)

S=C=NCCc1ccccc1
growth (MOLT-4 leukemia): 53.4% (inactive)
growth (SR leukemia): 6.81% (active)
growth (RPMI-8226 leukemia): -18.9% (active)
growth (OVCAR-5 ovarian): 33.2% (inactive)
growth (SK-OV-3 ovarian): 122% (inactive)
growth (IGROV1 ovarian): 44.1% (inactive)
growth (OVCAR-3 ovarian): 72% (inactive)
growth (NCI/ADR-RES ovarian): 21.4% (inactive)
growth (T-47D breast): 40.4% (inactive)
growth (BT-549 breast): -20.2% (active)
growth (MDA-MB-435 melanoma): 66.4% (inactive)
growth (SW-620 colon): 56% (inactive)
growth (MCF7 breast; 10 µM unless noted): 20.3% (inactive)
growth (HCT-116 colon): 27.1% (inactive)
growth (KM12 colon): 41.9% (inactive)
